# Source: PubChem
# A selection: hits, their analogues and other compounds. The true share with any hit is near 11%.
# HCV inh: HCV inhibition; Huh7.5.1 HCVcc-Cre infection, luciferase reporter, 44 h; 340,000 compounds, 3.4% hits; Potency, µM (titrated, usually from 41.8 µM), for the others: at the top dose activity change, negative = inhibition, actives largely listed as inhibitors
#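 Compounds are dispensed onto cells plated 4 h earlier at 1,000 per well, with HCVcc-Cre virus (about 0.5 moi) added next. Following 44 h of culture, luminescent signal is measured for 15 sec after 15 min with substrate at room temperature.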
# AMA1 RON2 block: inhibitors of Plasmodium falciparum AMA1-RON2 interaction; AlphaScreen AMA1-biotinylated RON2 peptide binding; Potency, µM (series often up to 58.2 µM), without a hit: at the highest dose activity change, negative = inhibition, most hits filed as inhibitors; 360,000 compounds, 0.2% hits; AID 720542;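 also: 0% = vehicle wells and -100% = peptide control; nearly all actives have a fitted effect of over 45% in size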
#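 AMA1 (3D7) with his tag at 25 nM final met compounds first, then biotinylated RON2 peptide at 25 nM; detection used donor plus acceptor beads, 10 µg/mL apiece, read by AlphaScreen after 30 min at room temperature.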
# Pf growth 96h: P. falciparum growth inhibition at 96 hour, primary screen for plastid delayed-death inhibitors | P. falciparum luciferase reporter growth, 96 h | Potency, µM (titrated, usually from 28.7 µM), inactives show at the highest dose activity change, negative = inhibition, hits mostly inhibitors | 320,000 compounds, 6.9% hits
#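 Erythrocytes infected with luciferase-expressing P. falciparum were dispensed at 2% hematocrit and 0.05% parasitemia (final), then incubated with compounds 96 hours at 37 C in 5% CO2. Luminescence after detection reagent addition reported growth.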
# Pf growth 48h: P. falciparum growth inhibition at 48 hours (one generation) | AID 504832 | 310,000 compounds, 5.9% hits | P. falciparum luciferase growth in erythrocytes, 48 h | Potency, µM (titrated, usually from 28.7 µM), for the others: at the highest dose activity change, negative = inhibition, most hits filed as inhibitors
#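 Luminescence readout; reporter = integrated firefly luciferase in P. falciparum. RBC culture at 2% hematocrit, 0.1% parasitemia final, 37 C/5% CO2; decreased signal taken as growth inhibition.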
# * hit, by the source's call; u = inconclusive; x = not tested or not shown; [ ] = remark or other dose. Calls follow the shape of the dose curve; as a rule, active = well fitted curve in the direction sought with a large enough effect; inconclusive = small, poorly fitted or top-dose-only effect, or another doubt; inactive = no such curve, though single readings can be large; an effect the other way counts as inactive or inconclusive. Unless noted, % is scaled to controls: 0 for no effect and ±100 for the full control effect; potency is read from the fitted curve at half-maximal effect.
SMILES,HCV inh,AMA1 RON2 block,Pf growth 96h,Pf growth 48h
COc1ccc(NC(=O)C2CCN(S(=O)(=O)c3ccc(Cl)c(C(F)(F)F)c3)CC2)cn1,x,-2%,x,x
CCCc1cc(=O)oc2cc3occ(C)c3cc12,2.2µM*,2%,x,6%
COc1cc(OC)c(NC(=O)c2ccccc2F)cc1Cl,1%,-1%,9%,18%
CC(=O)c1cccc(Nc2nc(-c3cccc([N+](=O)[O-])c3)cs2)c1,2.2µM*,-3%,55%,52%
CCOC(=O)[C@]12CCCC=C1N(Cc1cccc3ccccc13)C(=O)[C@H](CC(=O)NCCCCc1ccccc1)C2,x,-4%,x,x
COc1ccc(CCC(=O)N2CCN(c3ccccc3)CC2)cc1OC,-2%,4%,0%,10%
NC(=O)c1ccccc1NC(=O)c1ccccc1Cl,15%,-8%,u,3%
CCOC(=O)c1ccc(NCCc2ccc(OC)c(OC)c2)c(N)c1,11%,u,u,9.3µM*
CC(C)CC(NC(=O)C(NC(=O)OC(C)(C)C)C(C)C)C(N)=O (centres undefined),6%,8%,9%,0%
Cc1cccc(C)c1NC(=O)Nc1nnc([C@@H]2C[C@H](O)[C@@H](CO)O2)s1,x,7%,x,x
COc1cc(S(=O)(=O)NCc2ccccn2)c(OC)cc1Cl,3%,25%,9.3µM*,-23%
COc1cc(NC(=O)CN2C(=O)NC(C)(CCC(C)C)C2=O)cc(OC)c1 (centres undefined),-25%,-19%,u,-16%
N#C/C(=C\c1c(Oc2ccccc2Cl)nc2ccccn2c1=O)C(=O)NC1CCS(=O)(=O)C1 (centres undefined),-2%,-20%,0%,-23%
O=C1NC(NS(=O)(=O)c2ccccc2)(C(F)(F)F)C(=O)N1c1cccc(Cl)c1 (centres undefined),9%,0%,7%,-17%
Cc1cc(-c2ccccc2)c2ccc(NC(=O)C(C)(C)C)nc2n1,1%,3%,u,u
COCCn1c(SCc2ccccc2Cl)nc2c1c(=O)[nH]c(=O)n2C,-24%,1%,15%,-17%
Cc1ccc(S(=O)(=O)N2CCOCC2)cc1C(=O)OCCOc1cccc(Cl)c1,u,7%,10µM*,u
C[C@H](CO)N1C[C@H](C)[C@@H](CN(C)Cc2ccncc2)Oc2c(cccc2N(C)C)C1=O,16%,-5%,x,x
CCOC(=O)N1CCC(NC(=O)Cn2c3ccccc3c3cn[nH]c(=O)c32)CC1,18%,x,-1%,6%
COc1ccc(-n2nc(C(=O)NCc3ccco3)c3ccccc3c2=O)cc1,-13%,2%,3.3µM*,x
Cc1ccc(-c2nnc(SCc3nc(N)nc(Nc4ccccc4C)n3)n2N)cc1,3%,-1%,x,-2%
Cc1ccccc1NC(=O)CN1C(=O)COc2ccc(Cl)cc21,3%,5%,u,x
CCOC(=O)c1cc(C(C)(C)C)oc1CNC(=O)c1c(C)oc2c1CCCC2,u,-22%,u,15µM*
COc1cc(Cl)c(NC2=CC(=O)C(=O)c3ccccc32)c(OC)c1,16µM*,-18%,u,0.37µM*
CCCOc1cccc(C(=O)N/N=C/c2coc3ccccc3c2=O)c1,8%,138%,13µM*,22%
SMILES,HCV inh,AMA1 RON2 block,Pf growth 96h,Pf growth 48h
Fc1ccccc1OCCSc1ncnc2nc[nH]c12,-7%,-4%,4.7µM*,62%
O=C(Nc1ccc(N2CCOCC2)c(Cl)c1)c1ccc(Br)o1,10µM*,32%,19%,u
O=C1N/C(=N\N=C\c2cccs2)SC1Cc1ccc(Cl)cc1 (centres undefined),2%,-4%[11.6 µM],0.74µM*,u
COc1ccccc1CN=C1NC(=O)C(CC(=O)Nc2ccc(C(C)=O)cc2)S1 (centres undefined),11%,-6%,5%,-18%
CCOc1ccc(NS(=O)(=O)c2cccc(C(=O)N3CCN(C/C=C/c4ccccc4)CC3)c2)cc1,u,-27%,x,x
Cc1c(OC(=O)N(C)C)ccc2c1O/C(=C\c1ccco1)C2=O,-29%,-6%,34%,33%
CCC1S/C(=N/N=C/c2cccs2)NC1=O (centres undefined),5%,42%,u,-9%
O=C(COC(=O)c1ccc2ccccc2n1)Nc1cccc(S(=O)(=O)NC2=NCCCCC2)c1,6%,2%,9%,16%
CCOC(=O)c1ccc(NC(=O)CN(c2ccc(C)cc2)S(=O)(=O)c2c(C)nn(C)c2C)cc1,-27%,-8%,x,10µM*
CC(C)N1CCCC(C)(C(=O)Nc2nccc3ccccc23)C1 (centres undefined),x,10%,x,x
O=C(Nc1ccc2oc(-c3ccccc3F)nc2c1)c1cncc(Br)c1,u,-11%,x,8.3µM*
COc1ccccc1N(C)S(=O)(=O)c1ccc(Cl)c(C(=O)NCc2cccnc2)c1,16%,10%,0%,u
CCCCc1nc(NCCNC(=O)c2ccco2)c(C#N)c2c1CSC(C)(C)C2,11µM*,-6%,x,8.3µM*
O=C(C[n+]1ccc(C(=O)c2ccccc2)cc1)Nc1cccc([N+](=O)[O-])c1,x,-3%,x,x
CCc1cccc(OCC2Cn3c(nc4c3c(=O)n(C)c(=O)n4C)O2)c1 (centres undefined),u,-4%,u,16%
Cc1ccc(C(=O)NC(Cc2cccc(F)c2)C(=O)O)cc1 (centres undefined),u,17%,x,x
CCNC(=S)N/N=C/c1cccc(OCc2c(F)cccc2Cl)c1,u,22%,u,u
O=C(NCC(c1cccs1)N1CCOCC1)c1ccc(OCc2ccccc2)cc1 (centres undefined),u,13%,u,u
Cc1nn2c(NCCN3CCOCC3)c3c(nc2c1-c1ccccc1)CCCC3,u,51%,13µM*,u
Cc1ccc(CC2CC(=O)N(CCc3ccccc3)C2=O)cc1 (centres undefined),-5%,4%,13µM*,9%
Cc1ccc(S(=O)(=O)N2C3CC(c4ccccc4)N(S(=O)(=O)c4ccccc4Cl)CC3C(=O)C[C@H]2c2ccccc2)cc1 (some centres undefined),x,-3%,x,x
CN(C)c1cc[n+](CC(=O)c2ccc(OC(F)F)cc2)cc1,14%,-5%,0.74µM*,0.74µM*
COc1ccccc1-c1nnc2sc(COc3ccc(F)cc3)nn12,-6%,16%,18%,1.5µM*
